Data taken from PubChem BioAssay AID777 (Sanford-Burnham Center for Chemical Genomics, 2007).
Among all 96,000 compounds or so, about 19,000 (20%) were called active. Not all results are given here. A number with no mark means an inactive call.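 Rule for the calls: active = blocking of liver enzyme CYP2C9 beyond about 50% at 5 µM (limit read from the data); inactive = the rest.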

These molecules were tested against Cytochrome P450 2C9 (Homo sapiens) (UniProt P11712) (assay: blockers of cytochrome P450 2C9 activity – biochemical, luminescence, ADME assay, primary screen (AID 777)). Details: CYP2C9 Supersomes, luciferin-H conversion, at 5 µM, active compounds read high.
Sequence of Cytochrome P450 2C9 (Homo sapiens) (P11712 whole entry, looked up): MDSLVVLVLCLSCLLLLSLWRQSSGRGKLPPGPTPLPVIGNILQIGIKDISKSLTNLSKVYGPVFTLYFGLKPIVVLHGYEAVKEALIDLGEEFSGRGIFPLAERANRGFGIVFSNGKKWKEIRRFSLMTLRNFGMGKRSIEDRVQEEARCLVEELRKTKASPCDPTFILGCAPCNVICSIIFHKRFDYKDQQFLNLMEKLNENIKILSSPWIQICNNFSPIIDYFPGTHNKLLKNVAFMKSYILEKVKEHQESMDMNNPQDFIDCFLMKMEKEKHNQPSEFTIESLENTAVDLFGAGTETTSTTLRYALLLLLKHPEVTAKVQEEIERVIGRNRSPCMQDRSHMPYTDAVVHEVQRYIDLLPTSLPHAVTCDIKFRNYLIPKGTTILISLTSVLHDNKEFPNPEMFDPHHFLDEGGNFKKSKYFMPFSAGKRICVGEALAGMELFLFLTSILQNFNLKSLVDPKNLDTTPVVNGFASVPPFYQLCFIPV

Row | SMILES | inhibition
1 | O=C(CNC(=O)c1ccccc1)NCC(=O)OCc1ccc(Cl)cc1 | 4.4%
2 | CN(c1ccccc1)c1ccc(/C=c2\s/c(=C(/C#N)C(=O)C(C)(C)C)n(Cc3ccco3)c2=O)cc1 | 41.9%
3 | CCCC1C(c2ccccc2)C(C#N)(C#N)C2(C#N)CC1(N)NC2=O (stereo not given) | 4.8%
4 | CCN(CC(=O)NC1CCS(=O)(=O)C1)c1nc(-c2cccnc2)nc2ccccc12 (stereo not given) | 3.9%
5 | COc1cc2c(cc1OC)C(C(=O)NCc1ccco1)C1c3ccccc3CCN1C2=O (stereo not given) | 42%
6 | O=c1c2ccccc2nc(N/N=C/c2ccccc2)n1O | -1.4%
7 | COc1cccc(NC(=O)C(C)Oc2ccccc2)c1 (stereo not given) | 56.1% (active)
8 | COc1ccc(S(=O)(=O)N2CCN(c3ncnc4c(-c5ccccc5)nsc34)CC2)cc1 | 51.9% (active)
9 | O=C(Cc1c(F)cccc1Cl)N1CCN(C(=O)c2ccco2)CC1 | 11.7%
10 | Cc1ccc(-c2csc(-c3c[nH]c4ccccc34)n2)cc1 | 9.8%
11 | O=C(Nc1ccon1)c1cccc(Cl)c1 | 17.5%
12 | Cc1cc(=O)cc(C)[nH]1 | -13.9%
13 | O=C1/C(=C/c2cccs2)CCc2ccccc21 | 72.8% (active)
14 | O=C(Cn1cc(C(=O)c2cccs2)c2ccccc21)NCc1cccs1 | 93.7% (active)
15 | Cc1ccc(NS(=O)(=O)c2c(C)[nH]c(=O)[nH]c2=O)cc1C | 4.6%
16 | CCN(CC)C(=O)CN(c1cccc(OC)c1)S(=O)(=O)c1ccc(C)cc1 | 94% (active)
17 | O=C(/C=C/c1ccc(Cl)cc1Cl)NCc1ccco1 | -2.5%
18 | Cc1ccc(C)c(NC(=O)C2CC(=O)N(C(C)C)C2)c1 (stereo not given) | -14.4%
19 | NC(=O)C1CC=CCC1C(=O)OCC(Cl)=C(Cl)Cl (stereo not given) | 2.9%
20 | Cc1ccc(SCC2=NNC(=O)C2)cc1 | -7.3%
21 | CCCOc1ccc(NC(=O)C2CCCNC2=O)cc1 (stereo not given) | 1.9%
22 | O=S(=O)(c1cccc2nonc12)N1CCN(c2cccc(Cl)c2)CC1 | 12.3%
23 | COC(=O)c1sccc1NC(=O)CSc1ccccc1NS(=O)(=O)c1cc(Cl)ccc1Cl | 84.2% (active)
24 | COc1ccc(C(C#N)N2N=C(C)CC2(C)C)cc1 (stereo not given) | -2.1%
25 | Cn1cnc2c1c(=O)n(Cc1c(Cl)cccc1Cl)c(=O)n2C | 32.6%

Row | SMILES | inhibition
26 | CCCn1c(C(Cc2ccccc2)NC(=O)COC)nc2ccccc21 (stereo not given) | 74.5% (active)
27 | CC(=O)c1ccc(NC(=O)N[C@@H](Cc2ccccc2)C(=O)O)cc1 | 4.2%
28 | Cc1nn(C(C)CC(=O)O)c(C)c1C (stereo not given) | -4.1%
29 | CCOC(=O)c1c(NC(=O)CCC(=O)NCc2ccco2)sc2c1CCCC2 | 41.9%
30 | CCCn1c(O)c(CN2CCCC(C)C2)c(C)c(C#N)c1=O (stereo not given) | 5.2%
31 | CCCCOc1ccc(-c2ncc(C(=O)OCC)c(N)n2)cc1 | -19.4%
32 | CC1CN(c2cc(=O)n(Cc3ccc(F)cc3)c(=O)[nH]2)CC(C)O1 (stereo not given) | -11%
33 | c1ccc2cc3[nH]c(CN4CCCCC4)nc3cc2c1 | 41.8%
34 | Cc1cc(-c2ccccc2)n2nc(C)c(-c3ccccc3)c2n1 | -9.3%
35 | N/C(=N\c1nc2ccccc2o1)NC(=O)C(Cc1ccccc1)N1C(=O)c2ccccc2C1=O (stereo not given) | 89.2% (active)
36 | Cc1cccc2c(=O)n3c(nc12)CCCCC3 | 21%
37 | COc1ccc(C(=O)NC(=S)Nc2ccccc2N2CCN(S(C)(=O)=O)CC2)cc1OC | 54.8% (active)
38 | CCOC(=O)c1[nH]c2ccc(C)cc2c1N=C(C)N(C)C | -7.9%
39 | CCN(CC)S(=O)(=O)c1cccc(C(=O)Nc2ccccc2)c1 | 38.7%
40 | Cc1cc(NC(=O)CS(=O)(=O)c2cn(C)c3ccccc23)no1 | -20.5%
41 | CCN(CC)CCn1c(=S)[nH]c2ncccc2c1=O | 16.3%
42 | COc1ccc(-c2nnc(SCC(=O)NC3CCCCC3)o2)cc1OC | 7%
43 | Cc1ccc(NC(=S)NCCN2CCOCC2)cc1 | -12.4%
44 | Cc1noc(NS(=O)(=O)c2ccc(N3CC(O)=C(c4ccccc4)C3=N)cc2)c1C | 3.3%
45 | COc1ccc(Nc2nc(=O)[nH]nc2C)cc1 | 1.9%
46 | COc1cc(/C=N/O)cc(Br)c1OS(=O)(=O)c1ccc(C)cc1 | 67.9% (active)
47 | COc1cccc(-n2c(SCC(=O)NC3CCCCC3)nc3n[nH]c(C)c3c2=N)c1 | 19.4%
48 | COc1cccc(N(CC(=O)Nc2cccc(N(C)S(C)(=O)=O)c2)S(C)(=O)=O)c1 | 57.7% (active)
49 | O=C(OC1CCCCC1=O)c1cccc(S(=O)(=O)NCc2ccccc2)c1 (stereo not given) | 43.1%
50 | Cc1ccc(NC(=O)Nc2ccc3oc(C)nc3c2)cc1 | 8.7%

Row | SMILES | inhibition
51 | COc1ccc(CNC2CCCCC2)cc1 | 2.3%
52 | O=C1CSC2=NCN(c3ccccc3)CN12 | 26.1%
53 | Cc1ccc(C(C(=O)NC2CCCCC2)N(C(=O)c2csnn2)C2CC2)o1 (stereo not given) | 26.6%
54 | O=C(c1cccs1)N(C(=O)c1cccs1)c1ccccn1 | 21.5%
55 | CCOC(=O)CSc1nnc(NC(=O)c2cccc(S(=O)(=O)N3CCCC3)c2)s1 | 14.4%
56 | CCOC(=O)c1c(C)n(C)c2ccc(OC)c(NC(=O)CN3CCC4(CC3)OCCO4)c12 | 18.3%
57 | CC(=O)c1cccc(NC(=O)Nc2ccc(C)cc2)c1 | 17.7%
58 | CC(C)(C)c1ccc(NC(=O)NCc2ccco2)cc1 | -17.8%
59 | O=c1cc(CO)oc(CN2CCC(Cc3ccccc3)CC2)c1O | 4.2%
60 | COCCCn1c2nc3ccccc3nc2c2c(=O)n(Cc3ccc(Cl)cc3)c(C)nc21 | 20.5%
61 | COc1cc(C2CC(=O)N3CN(Cc4ccccc4)CSC3=C2C#N)ccc1OCc1ccccc1 (stereo not given) | 86.4% (active)
62 | COc1ccc(-n2c(C)cc(C(=O)CSc3nnc(-c4cccs4)o3)c2C)cc1 | 90.8% (active)
63 | COC(=O)c1cc(NC(=O)CN2CCC(C(N)=O)(N3CCCCC3)CC2)cc(C(=O)OC)c1 | 13.2%
64 | Cc1cccc(NC(=O)CSC(N)=O)c1C | 7.1%
65 | CCn1c(C)nc2cc(C(=O)NNS(=O)(=O)c3ccc(C)cc3C)ccc21 | -5.3%
66 | CCOC(=O)c1c(-c2ccccc2)csc1NC(=S)NC(=O)c1ccccc1 | 55% (active)
67 | O=C1c2oc3ccccc3c(=O)c2C(c2cccc(O)c2)N1c1ccccn1 (stereo not given) | 4.2%
68 | CCCc1nc(-c2ccccc2O)n(-c2ccccc2)n1 | -16.7%
69 | COc1ccc(CCNC(=O)CSc2nnc(-c3cccc(F)c3)o2)cc1OC | 81.2% (active)
70 | O=C(Nc1nccs1)C1CCCN1S(=O)(=O)c1cccc2cccnc12 (stereo not given) | 53.9% (active)
71 | C/C(N)=C(\C#N)C(=O)NCCc1ccccn1 | -7.1%
72 | CCOc1ccccc1C1C(C(=O)OC)=CN(C)C=C1C(=O)OC | 39.1%
73 | CN=C1S/C(=C\c2ccc(Sc3ccc(Cl)cc3)o2)C(=O)N1C | 29.4%
74 | CCN1CCCC1CNC(=O)Cn1cnc2ccc(S(=O)(=O)N3CCC(C)CC3)cc2c1=O (stereo not given) | 7.3%
75 | CCCc1[nH]nc2c1C(c1ccc(Br)s1)C(C#N)=C(N)O2 (stereo not given) | 33%

Row | SMILES | inhibition
76 | Cc1nc(SCC(=O)Nc2cc(C)on2)c2c3c(sc2n1)CCCC3 | -1.7%
77 | Cc1c(C)c2cc3c4c(oc3c(C)c2oc1=O)CCCC4 | 9.6%
78 | O=C(c1ccco1)N1CCN(C(=O)C2CC(c3ccc(F)cc3)=NO2)CC1 (stereo not given) | 5.7%
79 | C=CCn1c2ccccc2c2nnc(SC(CC)C(=O)Nc3nc(C)c(C(=O)OCC)s3)nc21 (stereo not given) | 75% (active)
80 | COc1ccc(Nc2cc(=O)oc3ccccc23)cc1 | -27.6%
81 | COc1ccc(C2=NOC3(CC(=O)N(c4ccc(Cl)cc4)C3=O)C2)c(OC)c1 (stereo not given) | 23%
82 | CCOC(=O)/C(=C\c1ccc([N+](=O)[O-])cc1)C(=O)c1cc(C(C)=O)c(Nc2ccccc2)s1 | 76.2% (active)
83 | O=C(c1ccccc1)N1CCN(C(=O)N2CCCCC2)CC1 | 1.9%
84 | CCOC(=O)c1cnc(SCc2nc(N)nc(Nc3ccc(OC)cc3)n2)nc1N | 40.5%
85 | CCC(=O)Nc1ccc(S(=O)(=O)NCC2CCCO2)cc1 (stereo not given) | -1.7%
86 | C=CCn1c(COc2cccc3cccnc23)nnc1SCC(=O)OC | -306%
87 | O=C(CSc1ccc(/C=N/NC(=O)c2cccc(F)c2)o1)Nc1ccccc1 | 80.3% (active)
88 | O=C(Nc1ccc(Br)cc1)c1cccc(NC(=O)C2C3CC4OC(=O)C2C4C3)c1 (stereo not given) | 66.4% (active)
89 | COc1ccc(C(C#N)Nc2ccccc2C)cc1 (stereo not given) | 4.4%
90 | Cc1ccc(Cn2c(NC(=O)c3ccco3)nc3ccccc32)cc1 | -10.6%
91 | CC(C)(C)NC(=O)c1cc(NC(=O)c2ccco2)cc(NC(=O)c2ccco2)c1 | 64.8% (active)
92 | Cc1ccc(OCC(=O)Nc2ccc(-c3nnc(-c4ccco4)o3)cc2)cc1 | 66.3% (active)
93 | CCOC(=O)N1CCN(C(=O)c2cc3c(-c4ccc(Cl)cc4)nn(C)c3s2)CC1 | 25.5%
94 | CC(C)COC(=O)C1C2C=CC3(CN(C(C)c4ccc(Br)cc4)C(=O)C13)O2 (stereo not given) | 9.2%
95 | CC12C(=O)N(n3cnnc3)C(=O)C1C1C=CC2C1 (stereo not given) | 1.9%
96 | Cn1c(SCC(=O)OC2CCCCC2)nnc1-c1ccc(S(=O)(=O)N2CCCC2)cc1 | 7.9%
97 | CCN(CC)C(=O)CSC1c2ccccc2C(=O)N1c1ccccc1 (stereo not given) | -6.2%
98 | N#CC1=C(N)Oc2n[nH]c(CSc3ccccc3)c2C12C(=O)Nc1ccccc12 (stereo not given) | 24.3%
99 | CCC(=O)Nc1ccc(C(=O)Nc2cccc(OC)c2)cc1 | -13.5%
100 | Cc1c2cnn(-c3ccccc3)c(=O)c2c(C)n1CCCC(=O)N1CCN(C)CC1 | -0.9%
